# The supplement of paper PMC9262897, “Low-cost anti-mycobacterial drug discovery using engineered E. coli” (Nature Communications, 2022)
# Where a name gives a salt, the structure may show the parent alone. ± gives the standard deviation of the averaged measurements.
# System: E. coli TESEC Mtb Alr
# Assay: growth (OD600 after 10 h); higher = more growth (less inhibition)
# Conditions: compound 0.1 mM
# Method: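 TESEC Mtb Alr E. coli, or the Alr+ wild-type control, in 384-well plates with Prestwick library compounds at 0.1 mM and 1% DMSO, across arabinose induction levels of 1E3 to 1E7 nM. Growth is read as OD600 after 10 h at 37 °C in triplicate biological replicates.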
# [1] = arabinose 1000 nM, raw OD600 reference: median of DMSO wells 0.294, cell-free background 0.041
# [2] = arabinose 10000 nM, raw OD600 reference: median of DMSO wells 0.264, cell-free background 0.041
# [3] = arabinose 100000 nM, raw OD600 reference: median of DMSO wells 0.201, cell-free background 0.041
# [4] = arabinose 1000000 nM, raw OD600 reference: median of DMSO wells 0.193, cell-free background 0.041
# [5] = arabinose 10000000 nM, raw OD600 reference: median of DMSO wells 0.146, cell-free background 0.041
SMILES,growth [1],growth [2],growth [3],growth [4],growth [5]
CCN(CC)C(=S)SSC(=S)N(CC)CC [Disulfiram],0.197 ± 0.027,0.115 ± 0.0063,0.161 ± 0.014,0.0709 ± 0.0023,0.06003 ± 0.00047
CN(C)c1ccc(O)c2c1C[C@H]1C[C@H]3[C@H](N(C)C)C(=O)C(C(N)=O)=C(O)[C@@]3(O)C(=O)C1=C2O [Minocycline hydrochloride],0.0422 ± 0.00083,0.0402 ± 0.00026,0.0426 ± 0.00055,0.0397 ± 0.00075,0.0426 ± 0.00067
Nc1nc2c(ncn2COCCO)c(=O)[nH]1 [Acyclovir],0.287 ± 0.021,0.2708 ± 0.0022,0.239 ± 0.019,0.196 ± 0.014,0.139 ± 0.0044
NC(Cc1cc(I)c(Oc2cc(I)c(O)c(I)c2)c(I)c1)C(=O)O (stereo not given) [Thyroxine (L)],0.2363 ± 0.0021,0.284 ± 0.006,0.196 ± 0.021,0.154 ± 0.0089,0.185 ± 0.0093
C[N+]1(CCCCC[N+]2(C)CCCC2)CCCC1 [Pentolinium bitartrate],0.282 ± 0.017,0.275 ± 0.0033,0.202 ± 0.014,0.1794 ± 0.0012,0.143 ± 0.0032
CC(CCc1ccccc1)NCC(O)c1ccc(O)c(C(N)=O)c1 (stereo not given) [Labetalol hydrochloride],0.246 ± 0.015,0.24 ± 0.011,0.174 ± 0.011,0.1371 ± 0.0012,0.137 ± 0.0031
CCCCC(=O)N(Cc1ccc(-c2ccccc2-c2nnn[nH]2)cc1)[C@H](C(=O)O)C(C)C [Valsartan],0.307 ± 0.0036,0.27 ± 0.0035,0.213 ± 0.02,0.193 ± 0.014,0.151 ± 0.0071
C[C@H]1O[C@@H](O[C@H]2[C@@H](O)C[C@H](O[C@H]3[C@@H](O)C[C@H](O[C@H]4CC[C@@]5(C)[C@H](CC[C@@H]6[C@@H]5C[C@@H](O)[C@]5(C)[C@@H](C7=CC(=O)OC7)CC[C@]65O)C4)O[C@@H]3C)O[C@@H]2C)C[C@H](O)[C@@H]1O [Digoxin],0.282 ± 0.01,0.275 ± 0.0083,0.2 ± 0.0092,0.176 ± 0.0061,0.136 ± 0.0037
